The values below come from the OligoGym collection.
Further: reference of the scale not given here.

One assay has as its target HNRNPL. The assay can be described thus: pooled miR-30 sensor sort-seq; sequence = guide strand. The following applies: shRNA.
Take TTGAACACATTCAAGCGTGTAG: the sensor-assay potency score (higher = more potent) was found to be 0.215.

Turning to TAGAGTAGTTGACAAAAGCTGG, the sensor-assay potency score (higher = more potent) is -0.329.

Regarding TTGTGTAGTCCCAAGTATCCTG, the sensor-assay potency score (higher = more potent) was determined as 0.0698.

The sequence TTCTTGAACACATTCAAGCGTG yielded a sensor-assay potency score (higher = more potent) of -0.271.

Regarding TTGAACTGAGTCAAATTCCACC, the sensor-assay potency score (higher = more potent) is -0.367.

Sequence TAGTGTAAAGAACATCCGTGGT yielded a sensor-assay potency score (higher = more potent) of -0.214.

The sequence TCTTGAACACATTCAAGCGTGT came in with a sensor-assay potency score (higher = more potent) of 0.0553.

TAAAAGTGAAGGTTAATCTTGG showed a sensor-assay potency score (higher = more potent) of 0.553.

The target of a further assay is HNRNPU. The description is as above. As to conditions: shRNA.
Regarding TTCTTCCTTATATTGCTCCAAG, the sensor-assay potency score (higher = more potent) was -1.21.

TTGCTTATAGTCTTCATCTTTT displayed a sensor-assay potency score (higher = more potent) of -0.867.

As for TTCTTCTTCAACAGGTGGCTGA, the sensor-assay potency score (higher = more potent) was -0.158.

For AACTACAACAGCTTTTCGCTGG, the sensor-assay potency score (higher = more potent) came to 0.276.

Take TAAAATTTCGCTTCTTTCGGGC: the sensor-assay potency score (higher = more potent) was 0.159.

Sequence TTTCATCAAACTTTTCTCCATA showed a sensor-assay potency score (higher = more potent) of -0.817.

With TTTGCTTCTTAAAACCTGCCAC, the sensor-assay potency score (higher = more potent) came to 0.467.

Sequence TTCATCTCAAAACACACTTTGC yielded a sensor-assay potency score (higher = more potent) of -0.868.

TATTGCTTTTCTTTGAGCCAGT had a sensor-assay potency score (higher = more potent) of -0.865.

In the case of TTATCCATAATAGTATTTGTGC, the sensor-assay potency score (higher = more potent) is -0.391.

In the case of TTGAGTAACTACCACGGCCAGG, the sensor-assay potency score (higher = more potent) was -1.38.

The target in another assay is HOOK2. The assay is described as above. The following applies: shRNA.
The sequence TTCTGACACAGGATGCGCCAGG showed a sensor-assay potency score (higher = more potent) of -0.785.

With TTAGGAAATAGTACCTGCGGGA, the sensor-assay potency score (higher = more potent) is -0.0973.

In turn, TTTCTCAAAGTCCATCTCCAGG returned a sensor-assay potency score (higher = more potent) of -1.2.

Sequence TGGAACGTCTGTAACCAGGTGA displayed a sensor-assay potency score (higher = more potent) of 0.0642.

Take TTTTTCTCGCAACTGATGGCAC: the sensor-assay potency score (higher = more potent) was -0.412.

As to ATGGTCTGCATGACCATGCGGG, the sensor-assay potency score (higher = more potent) was -1.25.

On to TACTAGGCTCCGTAAGACCATC, for which the sensor-assay potency score (higher = more potent) is -1.58.

As to TACGTCTCTGGTGACAGGGAGT, the sensor-assay potency score (higher = more potent) is -0.714.

Sequence TTCCATGGTCTGCATGACCATG registered a sensor-assay potency score (higher = more potent) of -1.55.

Sequence TCAGCTTCCAGTTGGGACCTGG showed a sensor-assay potency score (higher = more potent) of -0.00912.

As for TCACTTAGGAAATAGTACCTGC, the sensor-assay potency score (higher = more potent) was -0.233.

TCCTCTGCAACTCCAGATCTGC showed a sensor-assay potency score (higher = more potent) of -1.56.

For a further assay, the target named is HOXA6. The description is as above. As to conditions: shRNA.
TTGGCGATCTCGATGCGGCGGC gave a sensor-assay potency score (higher = more potent) of -0.809.

As for TTGGACTGTTGGTAGAAACAAG, the sensor-assay potency score (higher = more potent) is -1.21.

TATCAGAATAGAAACACGAGGC yielded a sensor-assay potency score (higher = more potent) of -0.218.

In turn, TGTACTTCCGGTCGGCGCCTTC displayed a sensor-assay potency score (higher = more potent) of -0.845.

In turn, TTGATGAGCTTGTTTTCCTTTT came in with a sensor-assay potency score (higher = more potent) of -0.78.

The sequence TTGTACTGCTGCTCGGGAGAAA returned a sensor-assay potency score (higher = more potent) of -0.818.

With ATTGATGAGCTTGTTTTCCTTT, the sensor-assay potency score (higher = more potent) turned out to be 0.0267.

In turn, TTATCAGAATAGAAACACGAGG registered a sensor-assay potency score (higher = more potent) of -1.05.

On to TTGGTAGAAACAAGGTGAGGTG, for which the sensor-assay potency score (higher = more potent) was -0.106.
